# FBW7 activator: activators of human E3 ligase FBW7; Q969H0; AlphaScreen FBW7–phospho-cyclin E peptide binding, activator screen; normalized activity (activation), % at 26.1 µM; 650,000 compounds, 0.13% hits; in the data active = normalized activity above about 1.9%;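 also: purified mutant Fbw7 with reduced substrate affinity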
# MITF primary: blocks human microphthalmia-associated transcription factor | 650,000 compounds, 0.91% hits | AlphaScreen MITF homodimerization, bead proximity signal | AID 1259374 | inhibition, % at 2.6 µM; in the data active = inhibition above about 50%
# GPR151 activ: activators of human GPR151. activation, % at 11.2 µM. PathHunter beta-arrestin GPR151 cells, luminescence. 650,000 compounds, 1% hits. Q8TDV0; in the data active = activation above about 4.9%
# TEAD-YAP block: TEAD-YAP interaction inhibition; HEK-TIYL cells, TEAD-Gal4/YAP UAS-luciferase luminescence; inhibition, % at 9.12 µM; 640,000 compounds, 1.4% hits; AID 1259422; in the data active = inhibition above about 32%
# GPR151 confirm: confirmation of human GPR151 activators; shares compounds with GPR151 activ; GPR151 PathHunter beta-arrestin cells, luminescence, 90 min; % of EA-reagent control over plate median; activation, % at 11.2 µM; 6,700 tested, under 10 active; AID 1508609;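 active = mean percent activation across replicates above the confirmation screen cutoff of 4.91%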
# GPR119 counter: GPR119 activation, counter-screen for GPR151 activators. shares compounds with GPR151 activ. GPR119 PathHunter beta-arrestin cells, luminescence, 90 min; 0 = compound-well median, 100 = enzyme-acceptor control. activation, % at 11.2 µM. 6,700 compounds, 0.3% hits. AID 1508611;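 active = mean percent activation in the counterscreen above 29.09%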;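 also: counterscreen on off-target GPR119 to flag nonselective hits from the GPR151 activator screen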
# Target sequence (Q8TDV5 whole entry, looked up): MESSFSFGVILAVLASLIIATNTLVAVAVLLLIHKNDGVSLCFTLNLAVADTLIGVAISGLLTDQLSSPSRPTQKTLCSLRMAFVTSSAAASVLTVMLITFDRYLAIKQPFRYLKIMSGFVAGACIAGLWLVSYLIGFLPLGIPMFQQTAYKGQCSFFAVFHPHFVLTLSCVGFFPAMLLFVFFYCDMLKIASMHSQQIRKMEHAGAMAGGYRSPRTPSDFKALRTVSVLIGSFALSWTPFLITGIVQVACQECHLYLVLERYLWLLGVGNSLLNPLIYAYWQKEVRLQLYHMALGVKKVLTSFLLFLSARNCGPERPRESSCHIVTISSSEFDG
# A number is an active result; 0 = inactive; - = not tested or not shown. Only some compounds are listed: those with a hit (about 3.4% of all), similar ones and a draw of the others.
SMILES,FBW7 activator,MITF primary,GPR151 activ,TEAD-YAP block,GPR151 confirm,GPR119 counter
Nn1c(SCC(=O)Nc2cccc(F)c2)nnc1-c1ccc(Cl)cc1,0,0,6.2,0,0,0
CCCCNC(=O)CSc1nc2ccccc2c(=O)n1Cc1cccs1,0,0,0,0,-,-
O=C(CS(=O)(=O)c1ccccc1)Nc1nc(-c2ccc(F)cc2)cs1,0,0,9.7,0,0,0
CCOC(=O)c1c(NC(=O)CSc2nnc(CNC(=O)c3cc(OC)cc(OC)c3)n2Cc2ccccc2)sc2c1CCCC2,0,0,5.0,0,0,0
O=[N+]([O-])c1ccc(OCCCNCc2ccco2)cc1,0,0,0,0,-,-
CC(C)C(=O)Nc1ccc(SCC(=O)N2CCOCC2)nn1,0,0,0,0,-,-
Cc1ccccc1N1CCN(Cc2cccnc2)CC1,0,0,0,0,-,-
CCC(=O)NC(c1nnc2n1CCN(Cc1ccc(OC)c(C)c1)CC2)C(C)C (configuration not stated),0,0,0,0,-,-
COc1ccc(OCC(=O)Nc2ccc3oc(=O)ccc3c2)cc1,0,0,5.8,0,0,0
Cc1csc(CN(C)C(=O)CC2C(=O)NCCN2CCC(C)C)n1 (configuration not stated),0,0,0,0,-,-
COc1ccc(/C(C)=N/NC(=O)c2cccc(F)c2)cc1OC,0,0,0,0,-,-
O=C(O)C1C(C(=O)Nc2ccc(Cl)cc2)C2C=CC1C21CC1 (configuration not stated),0,0,0,0,-,-
CCN(CC)C(=O)C1CCN(Cc2ccc(C)cc2)CC1,0,0,0,0,-,-
CCCCOc1ccc(C2C3=C(CC(C)(C)CC3=O)Nc3ccccc3N2C(=O)CC)cc1 (configuration not stated),0,0,6.7,0,0,0
COc1ccccc1C1C(C#N)=C(N)OC2=C1C(=O)CC(c1ccccc1)C2 (configuration not stated),0,0,0,0,-,-
CC1Cc2ccccc2N1C(=O)Nc1ccc([N+](=O)[O-])cc1 (configuration not stated),0,0,0,0,-,-
Cc1cc(Br)cc(C)c1NC(=S)NC(=O)c1cccs1,0,0,0,0,-,-
COc1cccc(C(c2nnnn2C(C)C)N2CCN(c3ccccc3)CC2)c1OC (configuration not stated),0,0,5.4,0,0,0
CCN1CCN(S(=O)(=O)c2ccc3c(c2)SC(C)CN3C(C)=O)CC1 (configuration not stated),0,0,6.1,0,0,0
Cc1cccc(-n2cc(-c3ccccc3)c3c(NC(C)C)ncnc32)c1,0,0,5.0,0,0,0
CC1Cc2ccccc2N1C(=O)CNCCCN(C)C (configuration not stated),0,0,0,0,-,-
C=CCN=c1scc(-c2ccc(Br)cc2)n1/N=C/c1cccnc1,0,0,0,0,-,-
COc1ccccc1NS(=O)(=O)c1cc(S(=O)(=O)c2ccccc2OC)c2c3c(cccc13)C(=O)N2,0,0,0,0,-,-
Cn1c(=O)c(=O)n(C)c2cc(S(=O)(=O)CCC(=O)NCc3ccccc3)ccc21,0,0,6.1,0,0,0
CCOc1ccc(-c2[nH]nc3c2C(c2ccncc2)C(C#N)=C(N)O3)c(OCC)c1 (configuration not stated),0,0,0,0,-,-
SMILES,FBW7 activator,MITF primary,GPR151 activ,TEAD-YAP block,GPR151 confirm,GPR119 counter
COc1ccccc1C(=O)Nn1c(-c2ccc(Br)cc2)nc2ccccc2c1=O,0,0,0,0,-,-
O=C(NCC1CCCCC1)C1CCCN1C(=O)NC1CCCCC1 (configuration not stated),0,0,0,0,-,-
CCOc1cc(C(=O)OCC(=O)C(C)(C)C)cc(OCC)c1OCC,0,0,0,0,-,-
NC(=O)NC(CC(=O)O)c1ccc(Cl)cc1 (configuration not stated),0,0,7.7,0,0,0
CCC(=O)N1CCC[C@@H]2CN(C(=O)/C=C/c3cccs3)CC[C@H]21,0,0,5.6,0,0,0
COc1cc(/C=C2\SC(N3CCCC3)=NC2=O)ccc1O,0,0,0,0,-,-
Cc1ccc2nc(-c3cc(N)ccc3O)oc2c1,0,0,0,0,-,-
Cc1cccc(C)c1-n1c(=S)sc2c(=O)n(-c3ccccc3)c(SCC(=O)c3ccccc3)nc21,0,0,6.1,0,0,0
Cc1c(NC(=O)Nc2cccc(Cl)c2)cccc1[N+](=O)[O-],0,0,0,0,-,-
NS(=O)(=O)c1ccccc1NC(=O)c1c(O)c2cccc3c2n(c1=O)CC3,0,0,5.2,0,0,0
CCOc1cc(CN2CCN(Cc3ccc(F)cc3)CC2)ccc1OC,0,0,0,0,-,-
O=C(c1ccc([N+](=O)[O-])cc1)N1CCC(C(=O)N2CCN(c3ccccc3)CC2)CC1,0,0,11,0,0,0
Cc1cc(C)n2nc(SCC(=O)Nc3c(C)nn(-c4ccccc4)c3C)nc2n1,0,0,5.4,0,0,0
CCc1ccccc1OCC(=O)NCc1ccccc1,0,0,5.8,0,0,0
CC(=O)N1c2ccc(S(=O)(=O)N3CCCC3C(=O)Nc3cccc(C)n3)cc2CC1C (configuration not stated),0,0,0,0,-,-
O=C(NCCC1=CCCCC1)c1cc(S(=O)(=O)NCCc2ccccc2)ccc1F,0,0,9.7,0,0,0
COc1cc(C(=O)Oc2ccccc2N)cc(OC)c1OC,0,0,0,0,-,-
COC(=O)C1=CN(CC2CCCO2)C=C(C(=O)OC)C1c1cccc(F)c1 (configuration not stated),0,0,5.7,0,0,0
COc1ccc(-c2nc3n(n2)C(c2ccc(OC)cc2OC)C(C(N)=O)=C(C)N3)cc1 (configuration not stated),0,0,7.4,0,0,0
COC(=O)COc1ccc(/C=C(/C#N)c2ccc([N+](=O)[O-])cc2)cc1Br,0,0,7.2,0,0,0
CSc1ccc(C(=O)NCc2nc(-c3ccncc3)n[nH]2)s1,0,0,0,0,-,-
COc1ccc(NC(=O)CN2C(=O)CC(c3ccco3)Sc3ccccc32)cc1OC (configuration not stated),0,0,0,0,-,-
Cc1cc2nc3c(=O)[nH]c(=O)[nH]c3nc2cc1N,0,0,0,0,-,-
O=C(O)CCC(NCC(O)Cn1c2ccccc2c2ccccc21)C(=O)O (configuration not stated),0,0,5.6,0,0,0
O=C(Nc1nnc(COc2ccccc2)o1)c1cc(Br)ccc1Cl,0,0,4.9,0,0,0
COc1ccc(NC(=O)CCS(=O)(=O)c2ccc3c(c2)SCC(=O)N3)cc1OC,0,0,0,0,-,-
C/C(=C\c1ccccc1)CN1CCC(C(=O)NC(C)C)CC1,0,0,5.1,0,0,0
O=S(=O)(NCc1ccccc1)c1ccc(S(=O)(=O)c2ccccc2)cc1,0,0,0,0,-,-

# Bioassay records: PubChem, The Scripps Research Institute Molecular Screening Center
